Screen size: about 340,000 compounds; about 4,500 (1.3%) were called active. Roughly 5% stayed inconclusive and do not appear here. The entries come from a sample that favours actives as a whole. Unmarked numbers belong to inactive results. Calls follow the shape of the dose curve; as a rule, active = well fitted inhibition curve with a large enough effect; inconclusive = small, poorly fitted or top-dose-only effect, or another doubt; inactive = no such curve, though single readings can be large or run the other way.
% is scaled to controls: 0 for no effect and ±100 for the full control effect; potency is read from the fitted curve at half-maximal effect.

This experiment has as its target DNA polymerase beta (Homo sapiens) (UniProt P06746). In words: qHTS Assay for Inhibitors of DNA Polymerase Beta. The conditions noted are these: Pol beta primer extension/strand displacement, fluorescence kinetic; series mostly up to 114 µM; activity change, negative = inhibition: at the top concentration. The procedure, abridged: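 Pol beta (10 nM) was preincubated with compound for 15 min at room temperature. The reaction was then started with 50 nM substrate and read immediately and after a further 10 min at room temperature.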
In general terms: qHTS replaces the single test concentration by a dilution series.
Take `CCOC(=O)C1CCN(C(=O)CSc2c3c(nc4ccc(Cl)cc24)CCCC3)CC1`: the “activity change, negative = inhibition” value is -25.2%.
For `CC(=O)NC1C(Oc2ccc(C=O)cc2)OC(COC(C)=O)C(OC(C)=O)C1OC(C)=O` (stereo not given), the Potency is 39.8 µM (active).
For `COc1ccc(NC(=S)NCc2cccs2)c(OC)c1`, the “activity change, negative = inhibition” value was 0.939%.
Turning to `C[N+](C)(CCCCCC[N+](C)(C)CCCN1C(=O)c2cccc3cccc(c23)C1=O)CCCN1C(=O)c2cccc3cccc(c23)C1=O`, the Potency is 2.38 µM (active).
Regarding `CCOc1ccc(-n2c(O)c(/C=N/Nc3nnc(C)c(=O)[nH]3)c3ccccc3c2=O)cc1`, the Potency was 56.2 µM (active).
As for `Cc1ccc(Nc2cc(=O)n(C3CCCCC3)c(=O)[nH]2)cc1C`, the Potency is 56.2 µM (active).
For the compound `CC(C)(C)c1ccc(C(=O)NCC(c2ccco2)S(=O)(=O)c2ccc(F)cc2)cc1` (stereo not given), the “activity change, negative = inhibition” value is -18.4%.
For the compound `CCC1=C/C(=C\c2ccc3c(c2)OCO3)C(=O)S1`, the Potency is 14.1 µM (active).
In the case of `Cc1ccc(-c2ccc(CCC(=O)O)n2-c2ccc(C(N)=O)cc2)cc1`, the “activity change, negative = inhibition” value was 6.21%.
On the same count and under the same terms, the result for `O=C(CC1N=C2c3ccccc3N=C(SCc3ccc(F)cc3)N2C1=O)NCc1cccs1` (stereo not given) reads 2.97%.
For `O=c1cc2nc(-c3ccccc3)nc(SCCOc3ccc(Cl)cc3)n2[nH]1`, the Potency was 20 µM (active).
In the case of `COc1ccc(NS(=O)(=O)c2cc3c4c(c2)CC(=O)N4CCC3)cc1Cl`, the “activity change, negative = inhibition” value is 1.58%.
Consider `Cc1cccc(C)c1-n1c(C)cc(/C=C2\C(=O)NN(c3ccccc3)C2=O)c1C`, for which the “activity change, negative = inhibition” value is -1.38%.
Same read-out and setting: the result for `CC(C)c1ccc(NC(=O)Cn2ncc3ccccc32)cc1` reads 31.7%.
`c1ccc2cc3c(NCCN4CCOCC4)ccnc3cc2c1`: the Potency was 14.1 µM (active).
Consider `O=C(N/N=C/c1ccc(O)c(O)c1)C1c2ccccc2Oc2ccccc21`, for which the Potency is 7.08 µM (active).
On to `Cc1nn(Cc2ccccc2)c(Cl)c1C(=O)OC1CCOC1=O` (stereo not given), for which the “activity change, negative = inhibition” value is -0.814%.
On the same count and under the same terms, to `O=C(Cc1cccs1)Nc1nnc(SCc2ccc(F)cc2)s1` belongs -18.1%.
With `CCOc1ccc(NC(=O)C/C(C)=N/NC(=O)Cc2cccs2)cc1`, the “activity change, negative = inhibition” value was 31%.
`Cc1ccc(-c2csc(NC(=O)Cn3[nH]c(=O)c4ccccc4c3=O)n2)cc1`: the “activity change, negative = inhibition” value was -17.4%.
On the same count and under the same terms, the result for `COc1cc(OC)c(NC(=O)Cc2ccc(-n3c(C)nc4cccnc43)cc2)cc1Cl` reads 6.51%.
On to `CCOC(=O)c1ccc(NC(=O)c2csc3c2CCCCC3)cc1`, for which the “activity change, negative = inhibition” value is 6.91%.
On the same count and under the same terms, the result for `Cc1cccc(N2CCN(C(=O)c3oc(=O)c4ccccc4c3-c3ccccc3)CC2)c1C` reads 7.16%; that for `Cc1cc(C)nc(N2CCN(c3ncnc4c3oc3ccccc34)CC2)n1`, 2.21%; that for `COc1cc2c(C(=O)O)c(C)n(C)c2c2ccccc12`, 27.9%.
Same read-out and setting: to `CCN(C(=O)CSc1nnc(C)n2c1cc1occc12)c1ccccc1` belongs -23.3%; to `Cc1nn(-c2ccccc2)c(-n2cccc2)c1C(=O)O`, -15.2%.
Turning to `COc1ccc(S(=O)(=O)NCc2cccn2Cc2cccc(C)c2)cc1Cl`, the “activity change, negative = inhibition” value is -0.864%.
For `Cc1c(C)n(Cc2ccc(Cl)cc2)c2ccc(C(=O)N3CCN(c4ccccc4F)CC3)cc12`, the “activity change, negative = inhibition” value was -25.6%.
As for `Cc1ccccc1NC(=O)Cn1cc(C(=O)c2cccs2)c2ccccc21`, the “activity change, negative = inhibition” value was -21.9%.
Regarding `N#Cc1ccccc1CN1C(=O)S/C(=C/c2cccn2-c2cccc(C(=O)O)c2)C1=O`, the Potency is 11.2 µM (active).
Consider `Cc1ccc(-n2ncc3c(=O)n(-c4ccc(C)c(C)c4)c(-c4ccco4)nc32)cc1`, for which the “activity change, negative = inhibition” value is -0.115%.
For the compound `COc1cc(CNCCSc2nnnn2C)ccc1OCc1ccc(Cl)cc1Cl`, the “activity change, negative = inhibition” value is -25.4%.
Regarding `CCCN(CCC)C(=O)C1CCCN(c2ncnc3c2nc2n3CCCCC2)C1` (stereo not given), the “activity change, negative = inhibition” value is 14.9%.
Take `COc1ccc(OCc2nnc3n2N=C(c2ccccc2)C(CC(=O)O)S3)cc1` (stereo not given): the Potency is 22.4 µM (active).
Consider `Cc1nc2sc(C)c(C)n2c(=O)c1S(=O)(=O)NCCc1ccc(Cl)cc1`, for which the “activity change, negative = inhibition” value was -2.13%.
For the compound `O=C(Cn1cnc2ccccc21)N/N=C/c1ccco1`, the “activity change, negative = inhibition” value was 10.1%.
On the same count and under the same terms, to `Cc1c(Cl)cccc1NC(=O)c1noc2c1CCCC2` belongs 2.6%; to `CCN(CC)c1ccc(NC(=O)Cn2nc3c(cc2=O)CCCC3)c(C)c1`, -15.3%.
Turning to `Cc1nn(-c2ccc(N3CCCCC3)nn2)c(C)c1CCC(=O)NCc1ccccc1F`, the “activity change, negative = inhibition” value was 4.44%.
As to `COc1ccc(NC(=O)NC(C)c2c(-n3cccc3)sc(C)c2C)cc1OC` (stereo not given), the “activity change, negative = inhibition” value was -0.276%.
Still for that read-out and setting: the result for `COc1cccc(NC(=O)C(=O)NCC(c2ccc3c(c2)OCO3)N2CCN(C)CC2)c1` (stereo not given) reads -9.86%; that for `CN=C1S/C(=C\c2c(OC)cc(OC)cc2OC)C(=O)N1C`, 10.1%; that for `CCOc1ccccc1C(=O)NCc1ccc2c(c1)CCN2C(=O)c1ccc(F)cc1`, 7.58%.
Same read-out and setting: to `Cc1ccc(C2CCN(C(=O)c3cnn(-c4ccccc4Cl)c3C3CCN(C(=O)OC(C)(C)C)CC3)C2)cc1` (stereo not given) belongs 2.89%.
`CCOc1ccc(-n2c(SCC(=O)NCc3ccccc3)nc3n[nH]c(C)c3c2=N)cc1`: the Potency was 25.1 µM (active).
Turning to `COc1ccc(CCC(=O)NCCc2csc(-c3ccc(Cl)cc3)n2)cc1`, the “activity change, negative = inhibition” value was -1.93%.
Regarding `Cn1c(NN)nc2sc3c(c2c1=O)CCC3`, the Potency was 89.1 µM (active).
On to `CC1(C)Cc2c(C#N)c(SCc3nc4ccccc4[nH]3)nc(N3CCOCC3)c2CO1`, for which the “activity change, negative = inhibition” value is 22.2%.
For the compound `NC(=O)c1ccc(NC(=O)COC(=O)c2ccc([N+](=O)[O-])cc2)cc1`, the “activity change, negative = inhibition” value was 0.237%.

The values are drawn from PubChem BioAssay AID485314 (National Center for Advancing Translational Sciences (NCATS), 2010).
